Results reported in the supplement of paper PMC10849652.
About 7,900 targets were measured; listed, in parts, are those with a hit and a random draw of the rest. About 0.6% of all pairs of compound and target were hits.

compound: C1=CC2=C(C=CC(=C2)/C=C\3/C(=O)NC(=NCC4=CC=CS4)S3)N=C1; assay: log2 fold change, soluble protein after heating vs DMSO (PISA); higher = thermal stabilisation; K562 cells, 10 uM, 30 min; active = over 0.2 and 3.5 SD of the protein, either way, in both replicates (recomputed)
Summary of the method: (§1)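 K562 cells at 2×10^6 cells/mL were given 10 μM compound for 30 min. Aliquots then went through 3 min of heating across 48°C-58°C, were pooled, and were extracted in PBS with 0.5% NP-40 at 4°C, and the supernatant after 21,000xg for 90 min was quantified by TMTpro 16plex LC-MS/MS with channel sums equalised. Thermal stability relative to control samples, from duplicates, is given as log2 fold change.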

Sequence of UniProt Q9UK59 (Q9UK59 whole entry, looked up): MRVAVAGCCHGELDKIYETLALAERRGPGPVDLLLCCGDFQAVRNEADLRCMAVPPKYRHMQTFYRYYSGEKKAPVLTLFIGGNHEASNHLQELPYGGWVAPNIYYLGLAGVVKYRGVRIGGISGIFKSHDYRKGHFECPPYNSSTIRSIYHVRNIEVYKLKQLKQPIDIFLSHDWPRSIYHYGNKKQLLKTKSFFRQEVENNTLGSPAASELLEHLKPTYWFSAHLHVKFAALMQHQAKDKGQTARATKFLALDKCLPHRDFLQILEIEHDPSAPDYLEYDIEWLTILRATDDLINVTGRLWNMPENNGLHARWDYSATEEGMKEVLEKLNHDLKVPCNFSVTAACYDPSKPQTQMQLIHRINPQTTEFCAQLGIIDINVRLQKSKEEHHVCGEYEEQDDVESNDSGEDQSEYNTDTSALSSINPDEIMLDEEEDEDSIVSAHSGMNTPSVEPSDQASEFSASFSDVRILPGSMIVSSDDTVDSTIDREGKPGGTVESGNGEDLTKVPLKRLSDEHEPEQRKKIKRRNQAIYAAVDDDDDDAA
Sequence of UniProt Q99848 (Q99848 whole entry, looked up): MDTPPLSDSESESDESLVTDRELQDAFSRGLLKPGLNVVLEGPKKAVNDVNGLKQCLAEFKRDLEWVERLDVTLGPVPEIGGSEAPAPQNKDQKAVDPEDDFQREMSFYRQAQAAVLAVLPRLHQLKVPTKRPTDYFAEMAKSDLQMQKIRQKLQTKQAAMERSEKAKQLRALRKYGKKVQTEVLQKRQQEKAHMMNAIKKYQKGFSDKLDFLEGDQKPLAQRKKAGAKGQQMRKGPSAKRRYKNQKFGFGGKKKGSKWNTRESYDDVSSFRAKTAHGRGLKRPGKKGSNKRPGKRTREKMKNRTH
Sequence of UniProt Q96KC8 (Q96KC8 whole entry, looked up): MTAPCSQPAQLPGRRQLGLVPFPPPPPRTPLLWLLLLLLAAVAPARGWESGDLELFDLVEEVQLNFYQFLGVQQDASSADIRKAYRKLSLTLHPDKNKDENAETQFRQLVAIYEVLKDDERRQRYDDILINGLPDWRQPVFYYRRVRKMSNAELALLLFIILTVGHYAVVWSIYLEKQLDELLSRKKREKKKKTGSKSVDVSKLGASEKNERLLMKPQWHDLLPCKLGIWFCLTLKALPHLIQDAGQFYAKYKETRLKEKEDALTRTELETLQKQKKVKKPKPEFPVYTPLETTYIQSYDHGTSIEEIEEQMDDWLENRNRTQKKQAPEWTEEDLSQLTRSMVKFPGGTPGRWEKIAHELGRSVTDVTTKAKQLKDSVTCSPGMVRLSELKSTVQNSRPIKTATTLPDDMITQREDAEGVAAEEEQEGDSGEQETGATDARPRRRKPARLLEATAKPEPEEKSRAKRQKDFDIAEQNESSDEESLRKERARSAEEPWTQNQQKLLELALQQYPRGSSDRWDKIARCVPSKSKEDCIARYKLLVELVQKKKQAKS
Sequence of UniProt Q8IYI6 (Q8IYI6 whole entry, looked up): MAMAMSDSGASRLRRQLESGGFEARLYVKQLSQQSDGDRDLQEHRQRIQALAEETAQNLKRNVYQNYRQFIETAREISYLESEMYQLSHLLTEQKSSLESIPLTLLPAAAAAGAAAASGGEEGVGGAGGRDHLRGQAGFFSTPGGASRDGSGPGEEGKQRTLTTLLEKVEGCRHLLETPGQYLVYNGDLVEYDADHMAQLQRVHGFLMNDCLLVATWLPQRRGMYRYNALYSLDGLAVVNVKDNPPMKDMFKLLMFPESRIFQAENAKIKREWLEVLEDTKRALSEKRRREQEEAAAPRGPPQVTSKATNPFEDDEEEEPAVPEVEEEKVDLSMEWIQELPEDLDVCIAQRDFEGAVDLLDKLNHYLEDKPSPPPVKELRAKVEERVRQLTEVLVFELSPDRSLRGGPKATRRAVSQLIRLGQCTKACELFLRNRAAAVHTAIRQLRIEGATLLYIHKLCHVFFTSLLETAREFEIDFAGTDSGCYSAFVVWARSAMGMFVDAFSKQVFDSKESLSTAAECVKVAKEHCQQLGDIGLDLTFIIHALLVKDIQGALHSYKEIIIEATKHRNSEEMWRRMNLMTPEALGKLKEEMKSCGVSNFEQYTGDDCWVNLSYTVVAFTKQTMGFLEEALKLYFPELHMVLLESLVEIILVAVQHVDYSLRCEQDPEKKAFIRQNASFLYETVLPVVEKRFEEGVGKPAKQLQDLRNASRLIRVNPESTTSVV
Sequence of UniProt Q8NBA8 (Q8NBA8 whole entry, looked up): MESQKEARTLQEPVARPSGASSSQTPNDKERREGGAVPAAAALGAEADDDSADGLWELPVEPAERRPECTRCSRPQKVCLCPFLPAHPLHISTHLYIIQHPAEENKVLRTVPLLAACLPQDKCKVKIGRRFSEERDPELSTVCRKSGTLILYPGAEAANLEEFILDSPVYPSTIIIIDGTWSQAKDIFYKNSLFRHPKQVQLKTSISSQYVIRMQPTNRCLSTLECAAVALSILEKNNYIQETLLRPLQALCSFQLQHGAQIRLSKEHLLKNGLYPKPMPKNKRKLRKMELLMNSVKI
Sequence of UniProt O60888 (O60888 whole entry, looked up): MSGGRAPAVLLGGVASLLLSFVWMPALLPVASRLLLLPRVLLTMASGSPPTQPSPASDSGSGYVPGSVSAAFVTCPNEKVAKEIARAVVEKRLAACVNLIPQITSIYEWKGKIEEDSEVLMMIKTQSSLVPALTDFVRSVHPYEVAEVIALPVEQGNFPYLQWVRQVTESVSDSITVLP
Sequence of UniProt Q14689 (Q14689 whole entry, looked up): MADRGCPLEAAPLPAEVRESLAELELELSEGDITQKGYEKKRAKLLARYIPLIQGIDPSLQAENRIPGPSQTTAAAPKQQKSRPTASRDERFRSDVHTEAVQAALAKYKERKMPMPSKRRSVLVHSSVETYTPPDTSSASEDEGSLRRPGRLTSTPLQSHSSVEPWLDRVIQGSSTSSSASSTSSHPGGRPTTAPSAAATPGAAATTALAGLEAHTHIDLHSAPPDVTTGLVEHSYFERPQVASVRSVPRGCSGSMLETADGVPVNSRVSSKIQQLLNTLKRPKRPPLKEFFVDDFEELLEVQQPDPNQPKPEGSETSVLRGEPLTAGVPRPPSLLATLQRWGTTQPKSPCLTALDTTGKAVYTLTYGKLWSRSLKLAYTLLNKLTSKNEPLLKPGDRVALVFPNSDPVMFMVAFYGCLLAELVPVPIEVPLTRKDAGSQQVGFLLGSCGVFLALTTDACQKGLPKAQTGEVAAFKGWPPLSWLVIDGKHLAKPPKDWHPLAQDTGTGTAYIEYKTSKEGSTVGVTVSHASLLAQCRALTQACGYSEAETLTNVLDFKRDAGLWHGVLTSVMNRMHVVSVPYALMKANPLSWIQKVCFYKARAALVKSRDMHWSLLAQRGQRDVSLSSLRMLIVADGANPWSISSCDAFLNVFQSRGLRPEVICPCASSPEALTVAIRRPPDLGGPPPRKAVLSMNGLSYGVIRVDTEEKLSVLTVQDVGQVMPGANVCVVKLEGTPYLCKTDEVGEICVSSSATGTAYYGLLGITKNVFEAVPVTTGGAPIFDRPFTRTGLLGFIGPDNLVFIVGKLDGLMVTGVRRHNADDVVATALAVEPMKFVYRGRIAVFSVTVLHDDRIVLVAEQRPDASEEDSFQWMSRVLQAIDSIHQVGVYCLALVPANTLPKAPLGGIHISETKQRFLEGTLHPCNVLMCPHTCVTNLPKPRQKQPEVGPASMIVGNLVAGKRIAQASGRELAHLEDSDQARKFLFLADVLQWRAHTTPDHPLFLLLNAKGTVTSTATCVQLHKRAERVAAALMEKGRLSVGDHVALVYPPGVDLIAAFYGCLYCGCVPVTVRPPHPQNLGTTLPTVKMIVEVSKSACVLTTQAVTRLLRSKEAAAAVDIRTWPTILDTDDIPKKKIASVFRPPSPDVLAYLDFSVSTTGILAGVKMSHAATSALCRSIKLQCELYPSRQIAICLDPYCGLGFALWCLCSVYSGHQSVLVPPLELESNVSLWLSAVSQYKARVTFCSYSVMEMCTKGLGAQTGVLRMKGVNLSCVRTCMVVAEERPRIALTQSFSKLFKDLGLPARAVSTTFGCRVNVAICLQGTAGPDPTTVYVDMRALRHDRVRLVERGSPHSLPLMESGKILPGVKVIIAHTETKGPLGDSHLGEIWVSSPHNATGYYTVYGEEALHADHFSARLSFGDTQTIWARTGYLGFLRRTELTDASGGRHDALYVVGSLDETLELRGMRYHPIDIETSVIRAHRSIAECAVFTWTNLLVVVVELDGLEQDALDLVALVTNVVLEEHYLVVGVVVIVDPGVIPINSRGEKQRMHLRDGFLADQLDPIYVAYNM
Sequence of UniProt Q96G46 (Q96G46 whole entry, looked up): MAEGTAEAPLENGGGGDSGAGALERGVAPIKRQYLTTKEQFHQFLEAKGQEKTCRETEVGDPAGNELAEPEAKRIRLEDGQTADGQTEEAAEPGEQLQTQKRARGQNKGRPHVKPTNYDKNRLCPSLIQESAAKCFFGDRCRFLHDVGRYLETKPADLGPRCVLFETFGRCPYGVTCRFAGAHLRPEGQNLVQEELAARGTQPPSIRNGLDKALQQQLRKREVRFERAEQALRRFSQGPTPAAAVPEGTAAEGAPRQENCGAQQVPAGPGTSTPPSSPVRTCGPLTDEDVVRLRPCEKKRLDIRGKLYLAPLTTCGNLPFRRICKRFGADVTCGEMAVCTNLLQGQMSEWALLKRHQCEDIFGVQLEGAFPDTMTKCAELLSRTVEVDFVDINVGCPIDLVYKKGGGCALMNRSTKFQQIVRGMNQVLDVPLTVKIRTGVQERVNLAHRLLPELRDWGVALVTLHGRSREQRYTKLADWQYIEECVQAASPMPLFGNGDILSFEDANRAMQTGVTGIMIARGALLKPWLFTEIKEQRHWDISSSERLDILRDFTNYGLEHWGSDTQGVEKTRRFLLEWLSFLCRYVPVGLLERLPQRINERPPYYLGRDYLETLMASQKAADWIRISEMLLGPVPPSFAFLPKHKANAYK
Sequence of UniProt P00374 (P00374 whole entry, looked up): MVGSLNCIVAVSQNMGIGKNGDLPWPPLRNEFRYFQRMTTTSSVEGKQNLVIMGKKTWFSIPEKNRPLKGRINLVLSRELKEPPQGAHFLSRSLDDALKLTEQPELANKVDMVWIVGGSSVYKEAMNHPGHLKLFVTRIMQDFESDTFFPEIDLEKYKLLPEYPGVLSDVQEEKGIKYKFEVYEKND

log2 fold change, inactive:
CTU1 (UniProt Q7Z7A3) 0.079, DNAJC1 (UniProt Q96KC8) 0.082, EIF4E isoform 2 (UniProt P06730) 0.01, DIP2A (UniProt Q14689) -0.145, DBN1 isoform 3 (UniProt Q16643) -0.074, EXOC6 (UniProt Q8TAG9) 0.096, EXTL2 (UniProt Q9UBQ6) 0.016, DDOST (UniProt P39656) -0.085, DDX39A (UniProt O00148) -0.026, ERCC6 (UniProt Q03468) -0.096, DYRK1A isoform 2 (UniProt Q13627) -0.095, DBR1 (UniProt Q9UK59) -0.033, EEF1G isoform 2 (UniProt P26641) -0.036, DHFR (UniProt P00374) 0.03, EFL1 (UniProt Q7Z2Z2) 0.013, FAM114A2 (UniProt Q9NRY5) 0.008, DNAAF2 (UniProt Q9NVR5) 0.01, EXOC8 (UniProt Q8IYI6) 0.05, DUS3L (UniProt Q96G46) 0.016, DHPS (UniProt P49366) -0.034, EDEM2 (UniProt Q9BV94) 0.132, DHX16 (UniProt O60231) 0.007, ERCC2 (UniProt P18074) 0.041, DHCR24 (UniProt Q15392) 0.081, DNM2 (UniProt P50570) 0.046, EHBP1L1 (UniProt Q8N3D4) 0.057, FAM118B (UniProt Q9BPY3) 0.123, EBNA1BP2 (UniProt Q99848) 0.042, CUTA isoform 2 (UniProt O60888) 0, EXOC1 (UniProt Q9NV70) 0.17, DFFB (UniProt O76075) 0.101, ELOVL1 (UniProt Q9BW60) 0.036, FAM3A (UniProt P98173) 0.059, DTWD2 (UniProt Q8NBA8) -0.124, DDB1 (UniProt Q16531) 0.003, E2F4 (UniProt Q16254) 0.029, DPH5 isoform 5 (UniProt Q9H2P9) 0.022, CTNNB1 (UniProt P35222) 0.092, FAM50A (UniProt Q14320) -0.009

compound: C1=CC2=NC=CN=C2C=C1/C=C/3\C(=O)NC(=O)S3; assay: as above
Summary of the method: as §1

log2 fold change, inactive:
CTU1 (UniProt Q7Z7A3) 0.011, DNAJC1 (UniProt Q96KC8) 0.004, EIF4E isoform 2 (UniProt P06730) 0.168, DIP2A (UniProt Q14689) 0.076, DBN1 isoform 3 (UniProt Q16643) 0.02, EXOC6 (UniProt Q8TAG9) 0.076, EXTL2 (UniProt Q9UBQ6) 0.037, DDOST (UniProt P39656) 0.014, DDX39A (UniProt O00148) -0.068, ERCC6 (UniProt Q03468) -0.224, DYRK1A isoform 2 (UniProt Q13627) -0.173, DBR1 (UniProt Q9UK59) 0.002, EEF1G isoform 2 (UniProt P26641) -0.021, DHFR (UniProt P00374) 0.043, EFL1 (UniProt Q7Z2Z2) 0.002, FAM114A2 (UniProt Q9NRY5) 0.067, DNAAF2 (UniProt Q9NVR5) 0.016, EXOC8 (UniProt Q8IYI6) 0.017, DUS3L (UniProt Q96G46) 0.037, DHPS (UniProt P49366) 0.033, EDEM2 (UniProt Q9BV94) -0.318, DHX16 (UniProt O60231) -0.01, ERCC2 (UniProt P18074) -0.051, DHCR24 (UniProt Q15392) -0.024, DNM2 (UniProt P50570) -0.001, EHBP1L1 (UniProt Q8N3D4) 0.026, FAM118B (UniProt Q9BPY3) 0, EBNA1BP2 (UniProt Q99848) 0.052, CUTA isoform 2 (UniProt O60888) 0.003, EXOC1 (UniProt Q9NV70) 0.013, DFFB (UniProt O76075) 0.016, ELOVL1 (UniProt Q9BW60) 0.011, FAM3A (UniProt P98173) 0.082, DTWD2 (UniProt Q8NBA8) 0.072, DDB1 (UniProt Q16531) 0.014, E2F4 (UniProt Q16254) 0.043, DPH5 isoform 5 (UniProt Q9H2P9) 0.03, CTNNB1 (UniProt P35222) 0.108, FAM50A (UniProt Q14320) 0.062
